Assay results reported in PubChem BioAssay (NCI).
Compounds without any hit were thinned out: in the full panel of roughly 83,000, 20% have a hit.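 Cells were grown in 96-well plates and exposed to the test compound at a single concentration for 48 hours; results are reported as percent growth, with values below 10 considered active.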 Unmarked numbers belong to inactive results. The source made the active and inactive calls.

Experiments:
Experiment in all cases: NCI-60 one-dose screen, 48 h (100 = growth as untreated, 0 = no growth, -100 = all killed)
Conditions in all cases: 10 µM unless noted
T-47D breast = tested on: T-47D breast
BT-549 breast = tested on: BT-549 breast
MDA-MB-435 melanoma = tested on: MDA-MB-435 melanoma
SW-620 colon = tested on: SW-620 colon
MCF7 breast = tested on: MCF7 breast
HCT-116 colon = tested on: HCT-116 colon
HCC-2998 colon = tested on: HCC-2998 colon
KM12 colon = tested on: KM12 colon

Structure (SMILES) | growth (T-47D breast) | growth (BT-549 breast) | growth (MDA-MB-435 melanoma) | growth (SW-620 colon) | growth (MCF7 breast) | growth (HCT-116 colon) | growth (HCC-2998 colon) | growth (KM12 colon)
O=C(/C=C/c1cn(-c2ccccc2)nc1-c1ccccc1)OCc1cn(-c2cccc([N+](=O)[O-])c2)nn1 | 78.2% | 94.7% | 94% | 90.6% | 86.8% | 82.3% | 96.7% | 98.6%
O=S(=O)(Cc1ccc(Cl)cc1Cl)c1ccc(Cl)cc1 | 47.5% | 62.7% | -33.1% (active) | 37.5% | 22.1% | 26.9% | 31.7% | 33.6%
CCOC(=O)c1ccc(NC(=O)CSC(N)=O)cc1 | 131% | 93.8% | 113% | 103% | 99.3% | 87.9% | 105% | 111%
Nc1nc(N)c2cc(NCc3ccc(Cl)c(Cl)c3)ccc2n1 | -81.3% (active) | 46.3% | -68.1% (active) | -77.4% (active) | -72.8% (active) | -88.2% (active) | -85.9% (active) | -94.4% (active)
COc1ccc(CNc2c3ccccc3nc3ccc(OC)cc23)cc1 | 34.2% | 43% | 19% | 15.8% | -29.8% (active) | 12.7% | -57.6% (active) | 27.6%
NC(N)=N/N=C/c1ccc(Cl)cc1 | 91.5% | 77.4% | -53.2% (active) | 24.5% | 23.5% | 50.8% | 86.8% | 15.5%
Oc1ccc(-c2nc3ccccc3s2)cc1CN(Cc1ccccn1)Cc1ccccn1 | 12.8% | 18.5% | 26.6% | 20.1% | 14.8% | 15.5% | 5.52% (active) | 24.8%
COc1cnc2c(c1)C(=O)c1c-2n(CCCNC(C)C)c(=O)c2cc(Cl)ccc12 | -84.3% (active) | 30.9% | -94.6% (active) | -81.7% (active) | -58.6% (active) | -92.4% (active) | -52.1% (active) | -71.7% (active)
CN1C(=O)N(C)C2C1NN=c1s/c(=C\c3ccsc3)c(=O)n12 (stereo not given) | 44.3% | 37% | -3.38% (active) | 26.6% | 15.2% | 18.5% | 73.7% | 18.9%
COc1ccc(Cl)cc1Nc1nc(C(F)(F)F)ccc1C(=O)NN | 29.4% | 20.2% | 40.2% | 88.6% | 90.4% | 38.8% |  | 38.6%
COc1ccc2nc3cc(Cl)ccc3c(NC(=O)CSc3ccc(Cl)cc3)c2c1 | -79.6% (active) | -98.7% (active) | -82.4% (active) | -80.4% (active) | -60% (active) | -94.4% (active) |  | -75.4% (active)
NS(=O)(=O)c1ccc(CCn2c(SCC(=O)N/N=C/c3ccccc3O)nc3ccccc3c2=O)cc1 | 49.2% | 53.9% | 3.97% (active) | 26.1% | 21.7% | 16.9% | 86.8% | 34%
COc1nccc2c(Sc3ccccc3)nc(N)nc12 | 107% | 85.9% | 110% | 109% | 91.9% | 97.6% | 106% | 113%
CCOC(=O)C(CCCCC(NC(C)=O)(C(=O)OCC)C(=O)OCC)(NC(C)=O)C(=O)OCC | 89.4% | 107% | 104% | 104% | 98.3% | 105% | 109% | 100%
